This is a sample that favours compounds with a hit; in the whole collection about 3.6% have one here.
Nrf2 inh = Nrf2 pathway inhibition | A549 ARE-Fluc reporter, luciferase luminescence, 18-24 h | Potency, µM (top dose mostly 46 µM), without a hit: at the top dose activity change, negative = inhibition, actives largely listed as inhibitors | 360,000 compounds, 2.1% hits; further: on the % scale 0 is the no-effect control and ±100 the full control effect; nearly all actives have a fitted effect of over 60% in size
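A549 ARE_Fluc cells (5000/well, 5% FBS OPTI-MEM) pre-incubated 2 h, then treated with compounds 18-24 h at 37C/5% CO2 in concentration-response. CellTiter-Fluor viability read first; BugLite luciferase luminescence after 15 min at room temperature gives Nrf2 activity.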
Nrf2 activator = activators of Nrf2 (ARE) signaling. AREc32 ARE-luciferase reporter (MCF7-derived line), luminescence, 24 h. Potency, µM (top dose mostly 46.1 µM), for inactives: top-dose activation, actives largely listed as activators. AID 624171. 410,000 compounds, 0.31% hits; further: % of control where 0% means no effect; nearly all actives have a fitted effect of over 65% in size
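Nrf2 activation is followed as ARE-luciferase induction in the AREc32 line after one day of compound treatment; luminescence is read with Steady-Glo.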
HepG2 tox = kills HepG2 cells in TGF-b inhibitor counter-screen; Potency, µM (series often up to 46.1 µM), for the others: at the highest dose activity change, negative = cytotoxicity, actives largely listed as cytotoxic; HepG2 CAGA-GFP viability, ATP luminescence, 18 h; 410,000 compounds, 0.76% hits
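CellTiter-Glo luminescence gave cytotoxicity after 18 hours at 37 degrees C. The cells were HepG2 CAGA-GFP in 1% FBS DMEM, stimulated with 500 pg/mL TGF-beta after compound addition. %Activity was normalised to no-cell wells (complete cell-killing) and DMSO (no toxicity), and curves were fitted and classified.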
A549 viability = A549 cytotoxicity, counter-screen for Nrf2 inhibitors; Potency, µM (highest dose often 46 µM), without a hit: at the top dose activity change, negative = cytotoxicity, usual class: inhibitors; 390,000 compounds, 0.16% hits; A549 ARE-Fluc cells, CellTiter-Fluor viability, 18-24 h; further: on the % scale 0 is the no-effect control and ±100 the full control effect
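A549 ARE_Fluc cells in 5% FBS OPTI-MEM were exposed to compounds in concentration-response for 18-24 h at 37 deg C. Viability was read by CellTiter-Fluor fluorescence (Ex 405/Em 525) after 30 min, before the luciferase read.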
TGFb SMAD3 inh = TGF-b pathway inhibition; Potency, µM (series often up to 46.1 µM), inactives show at the top dose activity, negative = inhibition, most hits filed as inhibitors; 410,000 compounds, 1.2% hits; HepG2 CAGA-GFP TGF-b/SMAD3 reporter, GFP fluorescence, 18 h; TGF-beta stimulated, 500 pg/mL final; further: on the % scale 0 is the no-effect control and ±100 the full control effect; nearly all actives have a fitted effect of over 65% in size
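Cell-based qHTS in HEPG2 carrying a CAGA-GFP Smad reporter; compounds added before 500 pg/mL final TGF-beta, 18 h incubation at 37 degrees C, GFP fluorescence quantified per cell by imaging cytometry.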
The depositor's hits bear a star; ? = inconclusive; / = no result given; ! = a repeat was not active. The call rests on the fitted dose curve; in most records, active means well fitted curve in the direction sought with a large enough effect; inconclusive means small, poorly fitted or top-dose-only effect, or another doubt; inactive means no such curve, though single readings can be large; an effect the other way counts as inactive or inconclusive. Potency means the concentration at half of the fitted maximal effect.

SMILES	Nrf2 inh	Nrf2 activator	HepG2 tox	A549 viability	TGFb SMAD3 inh
CCc1ccc(S(=O)(=O)NCc2cccn2Cc2cccc(C)c2)cc1	/	1.1%	-100.3%	14.2%	?
COCCN(C(=O)c1ccc(C#N)cc1)c1c(N)n(Cc2ccccc2)c(=O)[nH]c1=O	-2.4%	-0.7%	-4.7%	-2.1%	1.4%
O=C1COc2ccc(C(=O)/C=C/c3ccccc3)cc2N1	-13.7%	?	-15.0%	0.0%	8.91µM*
COc1ccc([C@H]2[C@H]3C=CC[C@@H](C)[C@@H]3C(=O)N2Cc2ccccc2)cc1Cl	?	4.3%	-16.8%	-2.0%	?
COc1ccc(C(=O)O/N=C(/C)c2cccs2)cc1	/	17.8µM*	-0.3%	9.7%	1.7%
CCOC(=O)N1CCN(C(=O)CCC(=O)c2ccc(OCC)cc2)CC1	-3.5%	0.2%	-6.1%	0.2%	2.6%
O=S(=O)(c1cccc(NC(=S)N2CCN(c3ccccc3)CC2)c1)C(F)F	?	2.5%	8.7%	-5.3%	?
Cc1cccc(C(=O)N(CCc2ccccc2)Cc2ccccc2)c1[N+](=O)[O-]	20.6µM*	0.1%	-31.0%	?	?
COc1cccc(N2[C@@H](CC(C)=O)c3ccc(/C=C/C(C)=O)cc3S2(=O)=O)c1	3.6%	5.5%	-37.1%	-5.8%	15.8µM*
Cc1nn(C(=O)c2cccc([N+](=O)[O-])c2)c(C)c1Br	-15.2%	-0.5%	2.4%	-0.7%	1.5%
CCOc1ccc(NCc2cccn2-c2nnc(N3CCC(C(=O)NCCCN4CCCCC4C)CC3)s2)cc1 (configuration not stated)	2.4%	0.6%	20µM*	0.2%	-22.7%
CC(C)(C)c1ccc(Cn2c(Cc3ccccc3)nc3ccccc32)cc1	23.1µM*	4.0%	15.8µM*	-10.7%	14.1µM*
CCS(=O)(=O)c1nc(S(=O)(=O)c2ccc(Cl)cc2)c(NCCCN2CCCC2=O)s1	-19.0%	-0.2%	2.5%	-0.3%	-1.9%
CC1(C(=O)NS(=O)(=O)C2CC2)CCN(C(=O)c2cc3ccccc3s2)C1 (configuration not stated)	/	0.5%	10.6%	/	5.4%
COc1cccc(OCC(O)CN2CCc3ccccc3C2)c1 (configuration not stated)	2.6%	-0.4%	-5.6%	-1.9%	-1.2%
COc1ccc2[nH]c3c(c2c1)CCN1C(=O)C(CC(=O)NCCN2CCOCC2)C[C@H](C(=O)N2CCCCC2)[C@@]31CCc1ccccc1 (some centres not stated)	-2.5%	0.1%	5.8%	-3.1%	28.1%
Cc1c(C(=O)NCCSCc2ccccc2Cl)cccc1[N+](=O)[O-]	?	-0.7%	-22.6%	2.1%	22.3%
Cc1ccc(C)c(Cn2c(-c3cccs3)nc3ccccc32)c1	23.1µM*	7.2%	-5.5%	?	?
Cc1ccc(NC(=O)c2ccc(CN3CCc4ccccc4C3)cc2)cc1	?	5.5%	-4.5%	-14.4%	?
O=C(/C=C/c1c(F)cccc1Cl)Nc1ncccn1	?	7.94µM*	14.7%	-5.0%	-6.3%
CC(=O)c1c(C)[nH]c(C(=O)OCC(=O)N2CCN(S(=O)(=O)c3ccc(C)cc3C)CC2)c1C	?	-0.6%	-12.8%	-14.4%	-3.7%
Cc1cccc(/C=N/Nc2nncc3ccccc23)c1	?	0.8%	-29.6%	-3.3%	0.0%
CS(=O)(=O)Nc1cccc(C(=O)OCCCOc2ccc(F)cc2)c1	6.9%	0.0%	-21.4%	-1.8%	0.0%
CC(Oc1ccc(Cl)cc1Cl)C(=O)NCCCN(C)C (configuration not stated)	21.7%	0.4%	1.8%	-2.8%	-22.1%
COc1ccc(C(=O)C(CCCCC(CN(C)C)C(=O)c2ccc(OC)cc2)CN(C)C)cc1 (configuration not stated)	5.4%	6.6%	-28.8%	?	-1.7%
SMILES	Nrf2 inh	Nrf2 activator	HepG2 tox	A549 viability	TGFb SMAD3 inh
O=C1c2ccccc2CC1Sc1nnc(-c2ccccn2)o1 (configuration not stated)	?	12.6µM*	-22.2%	7.2%	-2.0%
Cc1occc1C(=O)N/N=C/c1ccc(-c2ccccc2)cc1	?	-1.2%	11.2µM*	0.9%	-15.2%
CCOC(=O)c1c(C)[nH]c(C(=O)OCC(=O)Nc2sccc2C(N)=O)c1C	8.2µM*	-0.5%	-38.8%	?	-12.9%
COc1ccc(-c2nnc(NC(=O)c3ccc(S(=O)(=O)N4COCC4(C)C)cc3)o2)cc1	18.4µM*	-0.1%	-0.6%	-20.8%	-2.3%
O=C(COc1ccc(Cl)cc1)Nc1ccc(N2CCN(C(=O)c3ccco3)CC2)cc1	23.1µM*	-0.2%	-16.3%	-1.4%	-27.1%
COC(=O)C1=C(C(=O)OC)[C@@H]2N(Cc3ccccc3)c3ccccc3[C@@]23C[C@@H](C(=O)OC)N(C(=O)c2cccs2)C3=N1	29.1µM*	2.3%	-44.7%	?	?
COCc1cc(C)nc2sc(C(=O)N3CCCC3)c(N)c12	?	-0.3%	-40.0%	0.5%	?
CC(C)(C)OC(=O)N[C@@H](Cc1ccccc1)c1nnc(SCC(=O)O)o1	-3.3%	-0.6%	-2.6%	-11.2%	25.0%
N#C/C(=N\Nc1ccc([N+](=O)[O-])cc1)C(N)=S	?	2.3%	-43.3%	18.4µM*	?
O=C(CSc1cccc[n+]1[O-])Nc1ccccc1C(F)(F)F	-4.6%	0.2%	-6.1%	12.2%	8.9%
CCOc1ccccc1N1CC(c2nc3ccccc3n2CCOc2ccc(OC)cc2)CC1=O (configuration not stated)	?	0.2%	12.6µM*	-9.5%	?
CCc1ccc2c(c1)C1(C(=O)N2)N2CCCC2C(C(=O)c2ccc3ccccc3c2)C12C(=O)Nc1ccccc12 (configuration not stated)	?	9.7%	10µM*	?	15.8µM*
Cc1ccc2c(/C=C/c3ccc(N(C)C)cc3)c(C)cnc2c1	/	/	-39.0%	/	?
CNC(=O)c1cc(Oc2ccc(NC(=O)Nc3ccc(Cl)c(C(F)(F)F)c3)cc2)ccn1	25.9µM*	-2.0%	15.8µM*!	?	?
COC(=O)c1ccc(N2C(=O)CC(NCc3ccccc3)C2=O)cc1 (configuration not stated)	12.1%	0.4%	0.1%	-3.1%	19.1%
CCOc1ccc(-c2[nH]ncc2-c2csc(C)n2)c(O)c1	0.0%	-0.7%	-1.9%	-7.4%	6.0%
CCC[C@@H]1C[C@@]1(CCC)[C@@H](NP(=O)(c1ccccc1)c1ccccc1)c1ccc(C(=O)OC)cc1	?	2.5%	14.1µM*	?	11.2µM*
O=C(Nc1ccc(Cl)c(S(=O)(=O)N2CCOCC2)c1)C1CCCC1	23.1µM*	0.7%	-43.1%	-2.9%	-22.8%
Cc1ccc2c(c1)S/C(=C\c1cccc[n+]1C)N2CCO	4.61µM*	3.0%	-18.0%	-18.5%	?

Assay outcomes from PubChem.
